Structures are written as SMILES. About 83,000 compounds went through this panel and 20% of them were active in at least one assay; those are over-represented in the sample as a whole.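 Activity criterion: percent growth below 10, measured after cells in 96-well plates were exposed to a single compound concentration for 48 hours.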 Values without a mark were called inactive. Activity calls are given as the source filed them.

This passage reports growth results from PubChem BioAssay (NCI).

What all share (experiment): NCI-60 one-dose screen, 48 h (100 = growth as untreated, 0 = no growth, -100 = all killed)
For one assay, the system named is NCI-H23 lung. Particulars: 10 µM unless noted.
The next assay has as its system NCI-H226 lung. The conditions noted are these: 10 µM unless noted.
The next assay concerns NCI-H322M lung. Particulars: 10 µM unless noted.
Another assay has as its system HOP-62 NSCLC. Particulars: 10 µM unless noted.
Another assay relates to NCI-H460 lung. Particulars: 10 µM unless noted.
The subject of another assay is HOP-92 NSCLC. Particulars: 10 µM unless noted.
Another assay relates to NCI-H522 lung. The conditions noted are these: 10 µM unless noted.
The test system of another assay is A549/ATCC NSCLC. Particulars: 10 µM unless noted.
The next assay deals with 786-0 renal. Particulars: 10 µM unless noted.
The test system of a further assay is COLO 205 colon. Particulars: 10 µM unless noted.
Another assay relates to DU-145 prostate. Particulars: 10 µM unless noted.
In another assay the test system is K-562 leukemia. The conditions noted are these: 10 µM unless noted.
Another assay concerns MALME-3M melanoma. The conditions noted are these: 10 µM unless noted.
In a further assay the test system is MDA-MB-231 breast. The conditions noted are these: 10 µM unless noted.
The next assay relates to RXF 393 renal. Particulars: 10 µM unless noted.
The next assay relates to SF-268 CNS. Particulars: 10 µM unless noted.
The subject of another assay is SF-295 CNS. The conditions noted are these: 10 µM unless noted.
The test system of the next assay is SF-539 CNS. The conditions noted are these: 10 µM unless noted.
The next assay relates to UACC-257 melanoma. The conditions noted are these: 10 µM.
Another assay has as its system M14 melanoma. The conditions noted are these: 10 µM unless noted.

Take `N#C/C(=C\c1ccc(N2CCCCC2)cc1)C(=O)Nc1sc2c(c1C#N)CCC2`: the growth with NCI-H23 lung is 93.8%; in the assay with NCI-H226 lung it was 88.1%; in the assay with NCI-H322M lung, 99.4%; in the assay with HOP-62 NSCLC, 94.7%; with NCI-H460 lung, 74.8%; with HOP-92 NSCLC it was 89.4%. Further, the growth was 92.7% in the assay on NCI-H522 lung; 90.6% in the assay on A549/ATCC NSCLC; 101% in the assay with 786-0 renal; 118% in the assay with COLO 205 colon; 101% with DU-145 prostate; 90.7% in the assay on K-562 leukemia. Moreover, the growth is 100% in the assay with MALME-3M melanoma; 96.4% in the assay with MDA-MB-231 breast; 83.5% in the assay on RXF 393 renal; 90.3% in the assay with SF-268 CNS; 95.8% in the assay with SF-295 CNS; 89.6% in the assay with SF-539 CNS. Further, the figures for the growth with UACC-257 melanoma and in the assay with M14 melanoma were 91.7% and 102%, respectively.

As for `Cc1cc(Cl)cc(NS(=O)(=O)c2ccc(-c3cnc(C4CC4)o3)cc2)c1`, the growth in the assay with NCI-H23 lung was 35.7%; with NCI-H226 lung, 60.5%; with NCI-H322M lung, 46.7%; in the assay with HOP-62 NSCLC, 41.7%; in the assay on NCI-H460 lung it was 16.2%; in the assay on HOP-92 NSCLC, 66.5%. Further, the growth in the assay with NCI-H522 lung is 17.9%; with A549/ATCC NSCLC it was 31.8%; in the assay with 786-0 renal, 49.4%; in the assay with COLO 205 colon it was 2.78% (active); in the assay on DU-145 prostate it was 24.7%; in the assay with K-562 leukemia, 8.81% (active). The growth with MALME-3M melanoma is 65.4%; in the assay on MDA-MB-231 breast it was 35.4%; in the assay with RXF 393 renal, -0.916% (active); with SF-268 CNS, 61.7%; in the assay with SF-295 CNS, 1.04% (active); with SF-539 CNS it was 6.15% (active). For the same compound, the figures for the growth in the assay with UACC-257 melanoma and in the assay with M14 melanoma were 68.2% and 13.1%, respectively.

As to `CC1CCc2c(sc3nc(SCC(=O)N/N=C/c4cccc(O)c4O)n(-c4ccccc4)c(=O)c23)C1` (stereo not given), the growth with NCI-H23 lung was 88%; in the assay on NCI-H226 lung, 87.4%; in the assay with NCI-H322M lung, 96.8%; in the assay on HOP-62 NSCLC, 71.2%; in the assay on NCI-H460 lung it was 88.4%; in the assay with HOP-92 NSCLC it was 45.4%. Moreover, the growth with NCI-H522 lung was 83.1%; with A549/ATCC NSCLC, 86.2%; in the assay with 786-0 renal it was 99.7%; with COLO 205 colon it was 110%; in the assay on DU-145 prostate it was 74.7%; in the assay on K-562 leukemia it was 77.6%. Moreover, the growth is 95.1% in the assay on MALME-3M melanoma; 84.6% in the assay with MDA-MB-231 breast; -2.02% (active) in the assay with RXF 393 renal; 105% in the assay on SF-268 CNS; 86.7% in the assay with SF-295 CNS; 94.7% in the assay with SF-539 CNS. The growth is 100% in the assay on UACC-257 melanoma and 84.4% with M14 melanoma.

As for `C[C@@H]1C[C@H]2C(=O)OCC(NC(=O)[C@H](Cc3cc(F)cc(F)c3)NC(=O)Nc3ccc(Cl)cc3F)C(=O)N3CCC[C@H]3C(=O)N3CCCC[C@H]3C(=O)N[C@@H](C)C(=O)N2C1` (stereo not given in full), the growth in the assay on NCI-H23 lung is 37.9%; in the assay with NCI-H226 lung, -4.62% (active); in the assay with NCI-H322M lung, 48.3%; in the assay with HOP-62 NSCLC, 39.1%; with NCI-H460 lung, 14.8%; in the assay on HOP-92 NSCLC, 9.65% (active). Moreover, the growth is 17.2% with NCI-H522 lung; 25.1% in the assay on A549/ATCC NSCLC; 33.6% with 786-0 renal; -9.71% (active) in the assay on COLO 205 colon; 24.7% in the assay with DU-145 prostate; 19.3% in the assay with K-562 leukemia. In addition, the growth in the assay with MALME-3M melanoma was 35.9%; in the assay on MDA-MB-231 breast, 27.3%; in the assay on RXF 393 renal, -12.6% (active); with SF-268 CNS, 29.8%; in the assay with SF-295 CNS it was 8.11% (active); in the assay with SF-539 CNS it was 32.1%. Besides, the figures for the growth in the assay on UACC-257 melanoma and in the assay with M14 melanoma were 17.2% and 19%, respectively.

`O=C(/C=C/Nc1ccc(S(=O)(=O)O)cc1)c1ccc(F)cc1`: the growth was 95.9% in the assay on NCI-H23 lung; 98.5% in the assay on NCI-H226 lung; 102% in the assay on NCI-H322M lung; 117% with HOP-62 NSCLC; 101% in the assay with NCI-H460 lung; 96.2% with HOP-92 NSCLC. Further, the growth with NCI-H522 lung was 98.5%; in the assay with A549/ATCC NSCLC, 101%; in the assay with 786-0 renal, 106%; with COLO 205 colon, 101%; in the assay with DU-145 prostate, 103%; with K-562 leukemia, 106%. Moreover, the growth is 105% in the assay on MALME-3M melanoma; 106% in the assay on MDA-MB-231 breast; 99.9% in the assay on RXF 393 renal; 102% in the assay with SF-268 CNS; 98.7% in the assay with SF-295 CNS; 94% with SF-539 CNS. Moreover, the growth is 101% with UACC-257 melanoma and 96% in the assay with M14 melanoma.

Regarding `COc1ccc(C(=O)c2c(N)c(C#N)cn2-c2cccc(OC)c2)cc1`, the growth is 49.8% in the assay on NCI-H23 lung; 63.5% in the assay on NCI-H226 lung; 62.6% with NCI-H322M lung; 30.6% in the assay on HOP-62 NSCLC; 27.8% in the assay on NCI-H460 lung; 21.7% in the assay with HOP-92 NSCLC. Also, the growth in the assay on NCI-H522 lung is 3.14% (active); with A549/ATCC NSCLC, 42.9%; in the assay on 786-0 renal, 37.5%; in the assay with COLO 205 colon, 25.3%; with DU-145 prostate, 50.6%; in the assay with K-562 leukemia, 14.5%. For the same compound, the growth with MALME-3M melanoma was 40.5%; with MDA-MB-231 breast, 39.2%; in the assay on RXF 393 renal it was 17.3%; in the assay on SF-268 CNS, 64.6%; in the assay with SF-295 CNS it was -25.5% (active); with SF-539 CNS, -5.54% (active). The growth in the assay with UACC-257 melanoma is 47.5%; with M14 melanoma it was 10.3%.

Regarding `CC(=O)Nc1cccc(-n2cnc3cc(-c4ccc(O)cc4)ccc32)c1`, the growth in the assay with NCI-H23 lung is 47.8%; in the assay with NCI-H226 lung, 37.9%; in the assay with NCI-H322M lung it was 56.6%; in the assay with HOP-62 NSCLC it was 38.4%; in the assay with NCI-H460 lung, 15.9%; with HOP-92 NSCLC, 49.5%. The growth with NCI-H522 lung is -29.8% (active); in the assay on A549/ATCC NSCLC it was 50.4%; in the assay on 786-0 renal it was 45.6%; in the assay with COLO 205 colon it was 66.3%; in the assay on DU-145 prostate, 27.9%; with K-562 leukemia, 8.67% (active). Also, the growth in the assay on MALME-3M melanoma is 73.7%; in the assay on MDA-MB-231 breast, 61.1%; in the assay with RXF 393 renal, -6.91% (active); in the assay on SF-268 CNS, 46.2%; in the assay with SF-295 CNS, 17.1%; in the assay on SF-539 CNS, -5.03% (active). Besides, the values for the growth in the assay on UACC-257 melanoma and in the assay with M14 melanoma were 79.6% and 53.2%, respectively.

Regarding `C#C[C@]1(O)CC[C@H]2[C@@H]3CC=C4c5sc(Nc6nc(C)cc(OC)n6)nc5CC[C@]4(C)[C@H]3CC[C@@]21C`, the growth with NCI-H23 lung is 71.9%; in the assay on NCI-H226 lung, 71%; in the assay on NCI-H322M lung it was 92.9%; in the assay on HOP-62 NSCLC, 40%; with NCI-H460 lung, 21.9%; with HOP-92 NSCLC, 43.9%. The growth in the assay with NCI-H522 lung is 88.1%; in the assay with A549/ATCC NSCLC, 53.9%; in the assay with 786-0 renal, -4.27% (active); in the assay with COLO 205 colon, 78.5%; in the assay with DU-145 prostate, 61.4%; with K-562 leukemia, 14%. For the same compound, the growth in the assay on MALME-3M melanoma was 24%; in the assay on MDA-MB-231 breast, 56.1%; in the assay on RXF 393 renal, -34.9% (active); in the assay on SF-268 CNS it was 35.8%; in the assay on SF-295 CNS, -60% (active); in the assay on SF-539 CNS, -14.8% (active). In addition, the growth is 46.1% with UACC-257 melanoma and 27% with M14 melanoma.
